Each structure is given as a SMILES string. This is part of a sample that, as a whole, favours compounds with a hit. Of some 83,000 tested, about 20% had one in any assay.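 Step 1: grow cells in 96-well plates. Step 2: add test compound at a single concentration. Step 3: incubate 48 h. Step 4: record percent growth.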 Activity calls are given as the source filed them. Rule for the calls: active = growth percent below 10; inactive = the rest.

The subject of this test is HL-60(TB) leukemia. The test can be described thus: NCI-60 one-dose screen, 48 h (100 = growth as untreated, 0 = no growth, -100 = all killed). To be noted: 10 µM unless noted.
As to `CCCCCCCC/C=C/CCCCCCCC1=NC(C)(C)CN1c1ccccc1`, the growth was 70% (inactive).

Consider `C#Cc1cccc(NC(=O)Nc2ccccc2NC(=O)CCl)c1`, for which the growth is 16.8% [8.25 µM] (inactive).

Take `C=C(C)[C@@H]1CC[C@]2(C(=O)NNC(=O)c3cccnc3)CC[C@]3(C)[C@H](CC[C@@H]4[C@@]5(C)CCCNC(C)(C)[C@@H]5CC[C@]43C)[C@@H]12`: the growth was 66.9% (inactive).

`CCN1C(=O)N(CC)C2Nn3c(s/c(=C4\C(=O)Nc5ccccc54)c3=O)=NC21` (stereo not given): the growth was 27.8% (inactive).

`Cc1cc2nc3c4cccc(O)c4n(CCN(C)C)c3nc2cc1C`: the growth was 29.2% (inactive).

Regarding `C/C(=N\Nc1cccc(Cl)n1)c1ccccn1`, the growth was -9.92% (active).

As for `CC(=O)[C@@]12O[C@](C)(c3ccccc3)O[C@@H]1CC1C3CCC4=CC(=O)CC[C@]4(C)C3CC[C@@]12C` (stereo not given in full), the growth was 0.639% (active).

Consider `Cc1ncc(-c2ccnc(Nc3ccc(S(C)(=O)=O)cc3)n2)n1C(C)C`, for which the growth was -43.2% (active).

As for `Nc1c(C(=O)Nc2cccc(Cl)c2)sc2ncc(Br)cc12`, the growth is 108% (inactive).

On to `CCN(CC)c1ccc(CNc2cc(C)nc3ccccc23)cc1`, for which the growth is 81.1% (inactive).

In the case of `CC1=C(C(=O)Nc2ccccc2)C(c2ccc3c(c2)OCCO3)NC(=O)N1` (stereo not given), the growth is 106% (inactive).

As to `NS(=O)(=O)c1cn(-c2ncnc3nc[nH]c23)ccc1=O`, the growth is 79.5% (inactive).

Regarding `CCCCC(O)Cn1ncc(C(=O)OCC)c1NC(=O)NCc1ccccc1C(F)(F)F` (stereo not given), the growth was 76.3% (inactive).

For `Cc1ccc(NS(=O)(=O)c2ccc3c(c2)C2OCCC2C(c2ccc(C(=O)C(C)C)cc2)N3)cc1C` (stereo not given), the growth is 20.4% (inactive).

On to `O=C(O)c1cc2ccccc2cc1Nc1ccccc1`, for which the growth was 93.3% (inactive).

Turning to `COc1cc(OC)cc(C2C(C#N)=C(N)Oc3c2ccc2ccc(O)cc32)c1` (stereo not given), the growth was -23.8% (active).

For the molecule `COc1ccc(C(O)c2cc3c(N)c(C(=O)Nc4cccc5ccccc45)sc3nc2C)cc1` (stereo not given), the growth was -1.39% (active).

`O=C(/C=C/C12c3ccccc3C(c3ccccc31)C1C(=O)NC(=O)C12)c1ccc(Br)cc1` (stereo not given): the growth was 2.14% (active).

Consider `Nc1n[nH]c2ccc([C@@H]3Nc4ccc5[nH]ncc5c4[C@H]4C5C=CC(C5)[C@@H]34)cc12` (stereo not given in full), for which the growth is -24.9% (active).

Regarding `CCN(CC)CC(=O)N(CC)c1ccc(C)c(Cl)c1`, the growth is 71.7% (inactive).

For the molecule `Clc1nc(-c2ccccn2)nc2sc3c(c12)CCCCCC3`, the growth was 96% (inactive).

On to `C=C1C(=O)O[C@H]2[C@H]1CC/C(COC(=O)N[C@@H](Cc1c[nH]c3ccccc13)C(=O)OC)=C\CC[C@@]1(C)O[C@@H]21`, for which the growth is -52.6% (active).

Take `CN(C)c1ccc(/C=C/c2ccnc3ccccc23)cc1`: the growth was 12.6% (inactive).

For `O=C(NCCN1CCOCC1)OCc1nc2nc(Cl)nc(N3CCOCC3)c2[nH]1`, the growth was -54% (active).

On to `O=c1cc(SCc2ccccc2)nc[nH]1`, for which the growth was 82.3% (inactive).

Consider `COC(=O)Nc1nc2ccc(C(=O)c3cccs3)cc2[nH]1`, for which the growth is -45.1% (active).

For `COc1ncc2cc1NS(=O)(=O)c1cccc(c1)C(=O)NCC1=CC=C(S1)c1ncnc3c1SC2=C3C`, the growth is -10.8% (active).

With `Nc1nc(N)c2nc(CNc3ccc(C(=O)CC(CCC(=O)O)C(=O)O)cc3)cnc2n1` (stereo not given), the growth was 49% (inactive).

Consider `O=C(Nc1ccccc1)Nc1ncnc2c1ncn2-c1ccccc1`, for which the growth was 100% (inactive).

Regarding `COc1cccc2nc(Nc3cccc(NC(=O)c4ccc(N5CCN(C)CC5)c(C(F)(F)F)c4)c3)ccc12`, the growth was 37.6% (inactive).

On to `CCOc1nc(-c2ccccc2)cc2c(O)c(C(=O)n3nc(C)cc3C)[nH]c(=O)c12`, for which the growth is 103% (inactive).

In the case of `CC[C@]12C=CCN3CC[C@@]4(c5cc([C@H]6CCC(=O)N6)c(OC)cc5N(C)[C@H]4[C@@](O)(C(=O)OC)[C@@H]1OC(C)=O)[C@@H]32`, the growth is 109% [2.5 µM] (inactive).

For `C=C(c1ccc(N(C)C)cc1)c1ccc(N(C)C)cc1`, the growth is -6.12% (active).

Take `CCCCCC/C=C1\CCC(CN2CCCC2)C1=O` (stereo not given): the growth was 62.2% (inactive).

For the molecule `Nc1ccc(Cl)c2c(=O)c3ccccc3[nH]c12`, the growth was 63.7% (inactive).

Regarding `C=C(C)[C@@H]1CC[C@]2(C(=O)N3CCN(C)CC3)CC[C@]3(C)[C@H](CC[C@@H]4[C@@]5(C)C/C(=C/c6ccc(C(F)(F)F)cc6)C(=O)C(C)(C)[C@@H]5CC[C@]43C)[C@@H]12`, the growth was 94.1% (inactive).

Regarding `Nc1nc(Cl)cc(=O)n1Cc1ccccc1`, the growth was 100% (inactive).

In the case of `N#Cc1c(-c2ccc(Cl)cc2)cc(-c2cc(O)ccc2O)nc1N`, the growth is 68.2% (inactive).

Turning to `COc1ccc(/C=N/OCC(O)CN2CCC(O)CC2)cc1OC1CCCC1` (stereo not given), the growth was 100% (inactive).

On to `Cc1cc(Nc2ccc(F)cc2)nc(N2CCN(c3ccnc4cc(Cl)ccc34)CC2)n1`, for which the growth was 7.98% (active).

The values are drawn from PubChem BioAssay (NCI).
